Hit rate of the full screen: of about 69,000 compounds, about 8,600 (12%) showed an effect of 50% or more. What follows is part of a selection rich in strong results, with near analogues and random picks from the rest.

The assay deals with Plasmodium berghei. Put plainly: Screen against P. berghei liver stage (PbLuc), transformed with Luciferase, at 10uM. It counts as functional, HepG2. Particulars: tested at 10 uM.
In the case of `CCCS(=O)(=O)NC(C)C(=O)NCc1ccnc(N2CCCC2)c1` (stereo not drawn), the INHIBITION is listed as 14.4%.

On to `COC1CCN(CC(=O)NCc2ccc(OCC(N)=O)cc2)CC1`, for which the INHIBITION was found to be 2.45%.

With `CN(C)C[C@@H]1CN(C2CCN(c3ccccc3Cl)CC2)C[C@@H]1CO`, the INHIBITION is 22.3%.

As to `Cc1ccc(CN(CCN(C)C)Cc2ccnn2C2CCCCO2)o1` (stereo not drawn), the INHIBITION is on record as 15.5%.

On to `CN(CC(=O)N(C)C(c1ccc(Cl)cc1)c1cccnc1)C1CC1` (stereo not drawn), for which the INHIBITION turned out to be 3.19%.

Regarding `CC(C)c1nnc(CCC(=O)N2CCCC(c3cnccn3)C2)o1` (stereo not drawn), the INHIBITION is reported as 26.7%.

`CC(=O)NS(=O)(=O)c1ccc2c(c1)N(C)CCC2`: the INHIBITION is given as -56.6%.

`CN(Cc1ccc(Cl)s1)C(=O)Nc1ccc(N(C)C)nc1`: the INHIBITION amounted to 58.8%.

Regarding `CCc1noc(CN(CC)C(=O)CC2C(=O)NCCN2CC(C)(C)C)n1` (stereo not drawn), the INHIBITION is 13.7%.

Consider `Cc1nn(C)cc1S(=O)(=O)N[C@@H]1CCC[C@@H](n2ccnc2)[C@@H]1O`, for which the INHIBITION is listed as 7.19%.

`CC(C)c1nn(C)c(N(C)C)c1CNCc1ccc2c(c1)OCCO2`: the INHIBITION was found to be 19.6%.

For `Cc1cnn(Cc2cc(F)ccc2F)c1NC(=O)CNC(=O)C1CC1`, the INHIBITION came out at 72.3%.

With `Cc1ncsc1CN(Cc1ccccc1)Cc1ccncc1`, the INHIBITION was 12.1%.

For the molecule `CS(=O)(=O)Cc1ccc(C(=O)Nc2ccc3c(c2)C(=O)NC3)cc1`, the INHIBITION is given as 37.9%.

As to `Cc1nccc(C2CN(S(=O)(=O)N(C)C)C2)n1`, the INHIBITION was found to be -3.02%.

For the molecule `CC(C)c1noc(C2CCCN2S(=O)(=O)Cc2ccc(F)cc2)n1` (stereo not drawn), the INHIBITION amounted to 28.7%.

In the case of `c1ccc(Cc2nnc(CN3CCc4cncnc4C3)o2)cc1`, the INHIBITION is given as -31.3%.

As to `CCC(C)CN1CCC(n2cc(C3CCCC3)nn2)CC1` (stereo not drawn), the INHIBITION was 16.9%.

`Cc1n[nH]cc1CNC1CCN(c2cccc(C(F)(F)F)c2)CC1`: the INHIBITION turned out to be 78.6%.

On to `CCN1CCN(C(=O)CCC2CCN(C(=O)CCSC)CC2)CC1`, for which the INHIBITION is on record as 33.5%.

Turning to `O=C(c1cnccn1)N1C[C@H]2CC[C@@H](C1)N(C(=O)Cc1ccsc1)C2`, the INHIBITION stood at 28.5%.

In the case of `CCCc1nc(CN2CCOC(CNc3cccnn3)C2)cs1` (stereo not drawn), the INHIBITION was determined as 58.9%.

On to `CC(C)C(C(=O)N1CCN(c2nccs2)CC1)n1cncn1` (stereo not drawn), for which the INHIBITION is given as 5.03%.

With `CC1CN(Cc2cccnc2)CCN1c1ccc2nncn2n1` (stereo not drawn), the INHIBITION was 16.9%.

As to `NC(=O)N1CCC(NCc2cc(C(F)(F)F)ccc2Cl)CC1`, the INHIBITION was 17.8%.

In the case of `NC(=O)CN(Cc1ncc(-c2ccccc2)o1)C1CCCC1`, the INHIBITION came to -32%.

`O=C(c1n[nH]cc1Cl)N1CCCC(n2nnc3cc(F)ccc32)C1` (stereo not drawn): the INHIBITION turned out to be 38.8%.

For the molecule `COc1cc(CNCCC(N)=O)c2c(c1)CC(C)O2` (stereo not drawn), the INHIBITION is reported as 49.4%.

As for `Cc1ccc(N2CC[C@@H]3[C@@H]2CCN3C(=O)Cc2ccsc2)nn1`, the INHIBITION was 55.7%.

Regarding `Cn1nccc1CNC(=O)C1CCCCC1`, the INHIBITION was 33%.

Take `Cc1cnc(CN2CCN(c3nc(C)cs3)C(C)C2)cn1` (stereo not drawn): the INHIBITION amounted to 78.8%.

Turning to `Cc1nc(C)n(CC2CCCN2CC(=O)Nc2cccnc2)n1` (stereo not drawn), the INHIBITION came to -6.39%.

Take `O=C(O)Cc1nc2nccc(-c3ccc(F)cc3)n2n1`: the INHIBITION was determined as 11.5%.

In the case of `O=C1c2ncccc2C(CCO)N1Cc1ccccc1` (stereo not drawn), the INHIBITION stood at 2.55%.

Take `NC(=O)C1(CCCc2ccccn2)CCCN(CCO)C1` (stereo not drawn): the INHIBITION is 30.8%.

`O=C(O)c1cc(S(=O)(=O)Nc2cccc3c2OCCO3)c(Cl)cc1F`: the INHIBITION is recorded as 81.7%.

As for `O=C(Nc1cnccn1)[C@H]1C[C@H]2OCC[C@H]2N(c2ncc(F)cn2)C1`, the INHIBITION is recorded as 60%.

Take `Cn1c(=O)[nH]c(=O)n2c(CC(=O)NCc3ccccc3)cnc12`: the INHIBITION was 19.3%.

On to `O=C(NCCn1ccnc1-c1cc2n(n1)CCNC2)c1ccc(F)cc1`, for which the INHIBITION is 8.08%.

Consider `CCc1ncc2c(n1)CN(C(C)C(=O)Nc1ccc(Cl)cn1)CC2` (stereo not drawn), for which the INHIBITION is 48.2%.

Turning to `COCC1c2nnn(CC3CC3)c2CCN1C(=O)c1sccc1C` (stereo not drawn), the INHIBITION is reported as 72.3%.

On to `CC(C)(CO)N1CCN(S(=O)(=O)CCCF)CC1`, for which the INHIBITION came out at -15.565%.

With `CC(=O)N1CCc2nnc(C3CCCCN3CC3CC3)n2CC1` (stereo not drawn), the INHIBITION is 3.91%.

On to `CN1C(=O)C2(NC(=O)c3ccccc3O2)c2ccccc21` (stereo not drawn), for which the INHIBITION is listed as 34%.

As for `O=C(Nc1ccncc1)NC1CCN(c2ccccc2Cl)C1=O` (stereo not drawn), the INHIBITION was 50.8%.

For `c1ccc(Oc2nccc3occc23)c(CN2CCCCC2)c1`, the INHIBITION amounted to 48.8%.

As to `O=C(c1cc2c(s1)CCC2)N1CCCC(c2cnccn2)C1` (stereo not drawn), the INHIBITION was -94%.

With `Cc1nnc(N2CCCC3(CN(Cc4cccnc4)CCO3)C2)o1` (stereo not drawn), the INHIBITION was 22.2%.

Regarding `O=S(=O)(NCc1ccnc(-n2ccnc2)c1)c1cncc(F)c1`, the INHIBITION came out at 2.93%.

In the case of `CCS(=O)(=O)N1CCC2(CC1)CN(c1cccnc1)C(=O)CO2`, the INHIBITION was 45.7%.

In the case of `O=C(Cc1cccs1)N1CC[C@H]2[C@H]1CCN2Cc1cccnc1`, the INHIBITION was determined as -25.8%.

Regarding `CCOCCN1CCN(CCOC)CC1C` (stereo not drawn), the INHIBITION worked out at 11.4%.

On to `CC1CCCN(Cc2ccnc(-c3cccnc3)n2)C1` (stereo not drawn), for which the INHIBITION is -6.92%.
